# Of roughly 7,900 targets only a part is listed; those with a hit were picked by preference. About 0.6% of all pairs of compound and target were hits. Values without a mark were called inactive.
# Tests used:
# Assay in all cases: log2 fold change, soluble protein after heating vs DMSO (PISA); higher = thermal stabilisation; K562 cells, 10 uM, 30 min; active = over 0.2 and 3.5 SD of the protein, either way, in both replicates (recomputed)
# [1] = compound: C1=CC=C(C=C1)[C@H](COC2=CC3=C(C=C2)NC(=O)N3)NC(=O)C4=CC=CN(C4=O)CC5=CC(=C(C=C5)F)F
# How it was run: (§1)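 Values are thermal stability changes relative to control samples and are taken from duplicates. They are stated as log2 fold changes. Before quantification by TMTpro 16plex LC-MS/MS with equalised channel sums, K562 cells at 2×10^6 cells/mL were treated with 10 μM compound for 30 min, heated in aliquots for 3 min across 48°C-58°C, pooled, extracted in PBS with 0.5% NP-40 at 4°C, and centrifuged at 21,000xg for 90 min to give the soluble supernatant.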
# [2] = compound: CC1=C(SC2=C1C(=N[C@H](C3=NN=C(N32)C)CC(=O)N)C4=CC=C(C=C4)Cl)C
# How it was run: as §1
# [3] = compound: CC1=C2C(=CC=C1)N=C(N(C2=O)C3=CC=CC=C3C)CN4C=NC5=C(N=CN=C54)N
# How it was run: as §1
# [4] = compound: Cc1sc2c(c1C)C(c1ccc(Cl)cc1)=N[C@@H](CC(=O)OC(C)(C)C)c1nnc(C)n1-2
# How it was run: as §1
# [5] = compound: c1ccc([C@@H]2C[C@H]2NC2CCNCC2)cc1
# How it was run: as §1
# Sequence of UniProt P35670 (P35670 whole entry, looked up): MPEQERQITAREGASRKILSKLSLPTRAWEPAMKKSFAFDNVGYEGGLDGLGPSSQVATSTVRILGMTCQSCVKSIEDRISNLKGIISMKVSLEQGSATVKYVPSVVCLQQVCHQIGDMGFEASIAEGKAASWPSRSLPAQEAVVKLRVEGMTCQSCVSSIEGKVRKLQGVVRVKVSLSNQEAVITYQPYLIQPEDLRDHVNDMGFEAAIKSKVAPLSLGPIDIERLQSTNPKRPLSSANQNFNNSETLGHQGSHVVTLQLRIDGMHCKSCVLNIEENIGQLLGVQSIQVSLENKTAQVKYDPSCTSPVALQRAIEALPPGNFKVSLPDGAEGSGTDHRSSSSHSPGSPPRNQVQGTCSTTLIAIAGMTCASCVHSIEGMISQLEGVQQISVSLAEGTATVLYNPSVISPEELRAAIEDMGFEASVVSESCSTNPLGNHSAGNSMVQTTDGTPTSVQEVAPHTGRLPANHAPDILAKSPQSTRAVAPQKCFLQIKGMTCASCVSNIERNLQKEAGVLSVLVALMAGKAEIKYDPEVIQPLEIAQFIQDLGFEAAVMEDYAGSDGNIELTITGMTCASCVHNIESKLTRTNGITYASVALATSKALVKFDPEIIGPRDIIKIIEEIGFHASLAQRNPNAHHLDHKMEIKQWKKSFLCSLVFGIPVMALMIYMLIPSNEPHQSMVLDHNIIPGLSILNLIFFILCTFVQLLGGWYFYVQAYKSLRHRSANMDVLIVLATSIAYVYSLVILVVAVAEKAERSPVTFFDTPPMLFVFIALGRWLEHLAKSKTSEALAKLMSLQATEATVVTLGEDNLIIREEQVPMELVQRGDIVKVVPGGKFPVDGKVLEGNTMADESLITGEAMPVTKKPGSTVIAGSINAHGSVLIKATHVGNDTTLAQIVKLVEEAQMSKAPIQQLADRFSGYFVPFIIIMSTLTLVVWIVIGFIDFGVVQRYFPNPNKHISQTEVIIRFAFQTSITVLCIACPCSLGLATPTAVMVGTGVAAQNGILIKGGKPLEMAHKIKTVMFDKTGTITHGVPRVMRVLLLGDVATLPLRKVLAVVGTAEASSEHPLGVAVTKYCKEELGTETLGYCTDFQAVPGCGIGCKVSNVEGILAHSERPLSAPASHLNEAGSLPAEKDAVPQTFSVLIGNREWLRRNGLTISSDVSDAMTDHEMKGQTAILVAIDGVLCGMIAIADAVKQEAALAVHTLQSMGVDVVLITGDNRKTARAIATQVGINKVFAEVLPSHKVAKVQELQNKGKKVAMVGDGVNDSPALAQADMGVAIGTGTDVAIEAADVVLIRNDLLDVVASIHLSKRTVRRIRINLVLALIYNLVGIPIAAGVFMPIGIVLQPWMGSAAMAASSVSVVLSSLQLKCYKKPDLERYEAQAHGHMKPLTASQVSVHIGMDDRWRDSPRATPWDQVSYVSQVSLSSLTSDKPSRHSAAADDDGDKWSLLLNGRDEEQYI
# Sequence of UniProt Q15057 (Q15057 whole entry, looked up): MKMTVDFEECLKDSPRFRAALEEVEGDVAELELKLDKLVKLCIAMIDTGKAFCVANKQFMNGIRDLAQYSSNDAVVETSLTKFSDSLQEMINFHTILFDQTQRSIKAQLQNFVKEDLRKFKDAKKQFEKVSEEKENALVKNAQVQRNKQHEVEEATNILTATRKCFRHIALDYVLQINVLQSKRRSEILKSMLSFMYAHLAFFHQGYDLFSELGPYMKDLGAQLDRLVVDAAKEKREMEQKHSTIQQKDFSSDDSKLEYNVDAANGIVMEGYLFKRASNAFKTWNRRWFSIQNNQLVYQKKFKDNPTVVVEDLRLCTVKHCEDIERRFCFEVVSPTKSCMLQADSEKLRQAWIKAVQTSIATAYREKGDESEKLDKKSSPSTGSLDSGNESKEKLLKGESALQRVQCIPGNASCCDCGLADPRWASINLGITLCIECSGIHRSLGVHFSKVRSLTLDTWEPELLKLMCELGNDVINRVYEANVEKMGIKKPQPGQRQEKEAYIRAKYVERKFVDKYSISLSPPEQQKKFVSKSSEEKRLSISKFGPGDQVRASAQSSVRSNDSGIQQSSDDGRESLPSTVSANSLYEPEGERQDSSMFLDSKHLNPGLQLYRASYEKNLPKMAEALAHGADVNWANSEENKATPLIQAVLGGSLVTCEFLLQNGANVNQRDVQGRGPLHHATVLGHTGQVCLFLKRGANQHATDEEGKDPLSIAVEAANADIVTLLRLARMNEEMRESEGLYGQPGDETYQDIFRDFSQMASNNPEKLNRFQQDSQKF
# Sequence of UniProt Q9NYF8 (Q9NYF8 whole entry, looked up): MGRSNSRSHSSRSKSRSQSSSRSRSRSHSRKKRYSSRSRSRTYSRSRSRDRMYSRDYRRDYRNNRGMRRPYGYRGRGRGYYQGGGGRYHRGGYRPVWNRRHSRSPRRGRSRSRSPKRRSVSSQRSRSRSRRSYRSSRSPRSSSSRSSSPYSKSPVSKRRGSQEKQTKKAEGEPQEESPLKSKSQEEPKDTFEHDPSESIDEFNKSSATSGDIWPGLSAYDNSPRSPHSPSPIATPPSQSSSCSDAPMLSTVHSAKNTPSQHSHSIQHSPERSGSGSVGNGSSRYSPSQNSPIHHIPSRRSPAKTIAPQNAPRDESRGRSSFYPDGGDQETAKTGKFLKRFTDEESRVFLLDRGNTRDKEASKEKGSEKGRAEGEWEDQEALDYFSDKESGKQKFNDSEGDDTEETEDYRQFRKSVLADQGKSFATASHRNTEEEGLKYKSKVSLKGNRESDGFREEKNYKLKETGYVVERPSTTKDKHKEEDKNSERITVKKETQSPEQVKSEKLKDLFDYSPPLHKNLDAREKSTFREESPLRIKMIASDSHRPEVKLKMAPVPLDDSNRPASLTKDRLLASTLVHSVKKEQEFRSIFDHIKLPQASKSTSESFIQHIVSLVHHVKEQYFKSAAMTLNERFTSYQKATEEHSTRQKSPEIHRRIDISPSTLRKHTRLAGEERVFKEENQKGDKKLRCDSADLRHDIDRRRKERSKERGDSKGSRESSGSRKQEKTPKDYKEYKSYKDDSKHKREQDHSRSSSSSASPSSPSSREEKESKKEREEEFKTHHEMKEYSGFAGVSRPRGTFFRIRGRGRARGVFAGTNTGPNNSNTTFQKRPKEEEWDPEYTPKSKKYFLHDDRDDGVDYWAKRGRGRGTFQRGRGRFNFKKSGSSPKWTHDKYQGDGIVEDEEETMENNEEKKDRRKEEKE
# Sequence of UniProt Q9UKV3 (Q9UKV3 whole entry, looked up): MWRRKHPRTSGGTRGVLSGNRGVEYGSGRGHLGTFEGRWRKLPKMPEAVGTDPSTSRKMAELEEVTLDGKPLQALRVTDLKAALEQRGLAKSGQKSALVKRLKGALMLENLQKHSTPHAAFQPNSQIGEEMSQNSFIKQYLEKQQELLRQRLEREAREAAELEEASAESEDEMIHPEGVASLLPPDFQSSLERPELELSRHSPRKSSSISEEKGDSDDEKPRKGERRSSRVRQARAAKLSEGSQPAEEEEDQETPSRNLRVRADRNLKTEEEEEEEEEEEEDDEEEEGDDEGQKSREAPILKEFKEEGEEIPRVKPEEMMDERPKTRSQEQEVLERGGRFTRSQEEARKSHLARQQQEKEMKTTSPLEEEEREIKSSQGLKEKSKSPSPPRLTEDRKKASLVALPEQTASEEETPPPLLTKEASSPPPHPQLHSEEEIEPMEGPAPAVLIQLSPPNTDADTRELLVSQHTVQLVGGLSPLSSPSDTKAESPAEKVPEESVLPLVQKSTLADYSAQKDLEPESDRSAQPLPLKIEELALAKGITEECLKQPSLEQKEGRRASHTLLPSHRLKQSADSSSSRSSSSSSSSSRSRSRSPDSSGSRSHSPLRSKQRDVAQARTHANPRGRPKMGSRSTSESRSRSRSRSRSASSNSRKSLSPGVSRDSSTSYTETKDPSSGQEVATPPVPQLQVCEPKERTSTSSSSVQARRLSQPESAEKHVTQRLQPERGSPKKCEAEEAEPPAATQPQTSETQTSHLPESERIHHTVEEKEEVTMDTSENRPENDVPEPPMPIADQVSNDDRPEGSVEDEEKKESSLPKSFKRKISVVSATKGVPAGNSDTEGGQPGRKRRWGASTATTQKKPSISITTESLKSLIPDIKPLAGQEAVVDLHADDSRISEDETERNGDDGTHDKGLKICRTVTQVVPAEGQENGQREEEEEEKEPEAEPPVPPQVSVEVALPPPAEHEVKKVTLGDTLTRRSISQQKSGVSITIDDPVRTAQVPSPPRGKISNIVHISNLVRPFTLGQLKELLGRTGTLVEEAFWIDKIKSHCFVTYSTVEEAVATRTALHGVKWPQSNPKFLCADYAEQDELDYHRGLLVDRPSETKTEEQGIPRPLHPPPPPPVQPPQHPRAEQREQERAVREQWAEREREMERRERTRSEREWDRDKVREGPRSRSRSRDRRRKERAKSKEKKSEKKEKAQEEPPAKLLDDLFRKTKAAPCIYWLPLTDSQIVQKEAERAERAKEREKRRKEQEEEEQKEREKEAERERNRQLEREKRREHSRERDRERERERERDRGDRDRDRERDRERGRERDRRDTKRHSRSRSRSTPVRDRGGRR
# Sequence of UniProt Q13685 (Q13685 whole entry, looked up): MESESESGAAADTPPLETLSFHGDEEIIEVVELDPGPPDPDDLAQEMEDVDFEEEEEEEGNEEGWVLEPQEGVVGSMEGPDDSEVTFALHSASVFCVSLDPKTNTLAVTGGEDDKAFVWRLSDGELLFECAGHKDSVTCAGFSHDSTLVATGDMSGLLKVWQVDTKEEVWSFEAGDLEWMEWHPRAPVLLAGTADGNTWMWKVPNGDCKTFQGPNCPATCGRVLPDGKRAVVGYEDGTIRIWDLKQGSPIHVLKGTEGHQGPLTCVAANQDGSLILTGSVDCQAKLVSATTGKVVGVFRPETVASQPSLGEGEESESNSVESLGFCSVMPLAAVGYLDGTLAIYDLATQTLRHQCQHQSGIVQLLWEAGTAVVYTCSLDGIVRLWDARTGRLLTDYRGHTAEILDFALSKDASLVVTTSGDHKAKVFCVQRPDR
Target,log2 fold change [1],log2 fold change [2],log2 fold change [3],log2 fold change [4],log2 fold change [5]
ADAM15 (UniProt Q13444),-0.041,0.059,0.096,0.08,0
ARMC10 (UniProt Q8N2F6),0.035,-0.017,-0.006,0.012,-0.009
ALDH6A1 (UniProt Q02252),0.082,0.124,0.128,-0.07,0.019
ALKBH5 (UniProt Q6P6C2),0.065,-0.002,0.085,-0.024,0.028
ABCA3 (UniProt Q99758),0.239,0.002,-0.05,0.02,-0.035
AARSD1 isoform 3 (UniProt Q9BTE6),-0.053,-0.068,0.039,0.047,0.023
ANKZF1 (UniProt Q9H8Y5),-0.113,-0.037,-0.01,0.15,-0.008
AP2M1 (UniProt Q96CW1),-0.005,0.03,-0.013,0.006,0.009
ATP13A2 (UniProt Q9NQ11),0.031,-0.075,0.007,-0.062,0.092
ATXN3 isoform 1 (UniProt P54252),-0.012,0.001,0.118,-0.068,0
ACIN1 (UniProt Q9UKV3),0.003,0.095,0.038,0.023,-0.018
ACBD6 (UniProt Q9BR61),-0.033,0.087,0.1,-0.072,0.073
ACSL3 (UniProt O95573),-0.05,0.068,0.028,-0.014,-0.036
ATF1 (UniProt P18846),-0.054,0.11,-0.001,-0.014,-0.391 (active)
ARFGAP1 (UniProt Q8N6T3),0.033,0.077,0.074,-0.064,-0.034
ADK (UniProt P55263),0.026,0.036,0.154,-0.008,-0.057
AKR1C3 (UniProt P42330),0.155,0.049,0.132,-0.038,-0.156
ADH5 (UniProt P11766),0.026,0.024,0.025,-0.023,0.017
ALDH9A1 isoform 3 (UniProt P49189),-0.007,0.029,0.019,-0.019,0.028
BCAP29 isoform 2 (UniProt Q9UHQ4),-0.017,0.029,0.035,-0.008,0.032
ANP32E (UniProt Q9BTT0),-0.092,-0.037,0.14,-0.012,0.075
ARMC8 (UniProt Q8IUR7),0.05,-0.005,0,0.021,0.011
ABCB6 (UniProt Q9NP58),0.001,0.003,0.05,-0.049,0.012

Target,log2 fold change [1],log2 fold change [2],log2 fold change [3],log2 fold change [4],log2 fold change [5]
AAMP (UniProt Q13685),-0.015,-0.013,0.014,-0.032,0.021
AGPAT1 (UniProt Q99943),-0.006,0.075,0.103,-0.032,0.023
BOP1 (UniProt Q14137),0.096,-0.099,0.01,-0.036,-0.01
AP2M1 (UniProt C9JTK4),-0.113,0.083,0.131,0.136,-0.076
AASDH (UniProt Q4L235),0.047,0.054,-0.25,-0.05,0.037
AARS2 (UniProt Q5JTZ9),-0.047,0.081,0.044,0.005,-0.016
AFG1L (UniProt Q8WV93),0.025,0.096,-0.008,-0.074,-0.129
ATRN (UniProt O75882),-0.011,-0.031,0.027,-0.055,0.006
ATP1A4 (UniProt Q13733),-0.084,-0.142,0.035,0.036,0.056
BAIAP2 (UniProt Q9UQB8),-0.019,0.071,0.072,0.014,0.002
B4GALNT1 (UniProt Q00973),-0.029,-0.068,-0.001,-0.102,-0.062
ADD3 (UniProt Q9UEY8),0.019,0.034,0.023,-0.002,0.029
ATP6AP1 (UniProt Q15904),0.014,-0.069,-0.009,-0.055,-0.022
ATP7B (UniProt P35670),0,0.094,0.014,0.022,0.076
BCLAF1 (UniProt Q9NYF8),0.031,0.027,-0.118,-0.013,0.047
ATAD3A isoform 2 (UniProt Q9NVI7),-0.019,-0.037,-0.052,0.08,0.054
BRIP1 (UniProt Q9BX63),0.042,-0.005,0,-0.042,0.122
ALG5 (UniProt Q9Y673),-0.037,0.1,0.082,-0.06,-0.056
AAR2 (UniProt Q9Y312),0.024,0.08,-0.053,0.069,-0.012
ABHD16A (UniProt O95870),-0.005,0.011,0.026,0.066,-0.088
AP2A2 isoform 2 (UniProt O94973),-0.021,-0.02,0.04,0.048,0.028
ARAF (UniProt P10398),-0.05,-0.003,0.178,0.022,0.027
ACAP2 (UniProt Q15057),-0.009,-0.001,0.132,0.01,0.011
